High-throughput results from PubChem.
MITF inh = MITF inhibitors, primary screen, biochemical, AlphaScreen, human; Microphthalmia-associated transcription factor (Homo sapiens), O75030; AID 1259374, 2018; 650,000 compounds, 0.91% hits; AlphaScreen MITF homodimerization, bead proximity signal; inhibition, % at 2.6 µM; in the data active = inhibition above about 50%;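 note: 0% = vehicle wells with protein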
FBW7 act = FBW7 E3 ligase activators, primary screen, biochemical, AlphaScreen, human; F-box/WD repeat-containing protein 7 (Homo sapiens), Q969H0; AlphaScreen FBW7–phospho-cyclin E peptide binding, activator screen; normalized activity (activation), % at 26.1 µM; 650,000 compounds, 0.13% hits; AID 1259310, 2017; in the data active = normalized activity above about 1.9%;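 note: purified mutant Fbw7 with reduced substrate affinity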
GPR151 activ = activators of human GPR151, primary screen, cell-based, PathHunter beta-arrestin, luminescence. G-protein coupled receptor 151 (Homo sapiens), Q8TDV0. PathHunter beta-arrestin GPR151 cells. activation, % at 11.2 µM. 650,000 compounds, 1% hits. AID 1508602, 2020; in the data active = activation above about 4.9%;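 note: 0% = median of compound wells and 100% = cells with positive control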
Target sequence (Q8TDV0 whole entry, looked up): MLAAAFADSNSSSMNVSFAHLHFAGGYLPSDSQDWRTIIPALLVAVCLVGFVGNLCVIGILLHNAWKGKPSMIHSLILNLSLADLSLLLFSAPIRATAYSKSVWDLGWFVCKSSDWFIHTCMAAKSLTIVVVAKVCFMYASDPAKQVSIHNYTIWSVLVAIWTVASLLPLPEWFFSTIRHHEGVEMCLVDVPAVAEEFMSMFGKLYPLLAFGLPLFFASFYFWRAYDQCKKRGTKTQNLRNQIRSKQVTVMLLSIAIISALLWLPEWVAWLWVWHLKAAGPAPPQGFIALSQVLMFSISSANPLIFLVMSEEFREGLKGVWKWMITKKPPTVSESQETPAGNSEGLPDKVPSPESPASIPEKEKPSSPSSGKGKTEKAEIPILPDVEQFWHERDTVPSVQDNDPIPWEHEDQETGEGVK
TEAD-YAP block = TEAD-YAP interaction inhibition, primary screen, TEAD-YAP interaction inhibitor project, luminescence, HEK-TIYL cells | 640,000 compounds, 1.4% hits | TEAD-Gal4/YAP UAS-luciferase luminescence | inhibition, % at 9.12 µM | AID 1259422, 2018; in the data active = inhibition above about 32%;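 note: 0% = median of test compound wells and 100% = reference inhibitor wells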
GPR151 conf act = GPR151 activators, triplicate retest, confirmation, cell-based, PathHunter beta-arrestin, luminescence. activation, % at 11.2 µM. 6,700 tested, under 10 active. GPR151 PathHunter beta-arrestin cells, 90 min; % of EA-reagent control over plate median. AID 1508609, 2020. shares compounds with GPR151 activ;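 active = mean percent activation across replicates above the confirmation screen cutoff of 4.91%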
GPR119 counter = GPR119 activators in beta-arrestin cells, counter-screen for GPR151 activator project, cell-based, PathHunter beta-arrestin, luminescence, triplicate; AID 1508611, 2020; activation, % at 11.2 µM; shares compounds with GPR151 activ; 90 min; 0 = compound-well median, 100 = enzyme-acceptor control; 6,700 compounds, 0.3% hits;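 active = mean percent activation in the counterscreen above 29.09%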;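 note: counterscreen on off-target GPR119 to flag nonselective hits from the GPR151 activator screen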
* marks the source's active call; other numbers are inactive results; . = no result shown; ! = not active in a repeat. Rows were chosen to be rich in hits. Some 3.5% of all compounds tested hit in one or more screens of this group.

SMILES | MITF inh | FBW7 act | GPR151 activ | TEAD-YAP block | GPR151 conf act | GPR119 counter
CCOC(=O)C1CCN(c2ccc3nncn3n2)CC1 | 2 | 0 | 1 | 5 | . | .
C#C[C@]1(O)CC[C@H]2[C@@H]3CCC4=Cc5oncc5CC4(C)[C@H]3CCC21C (stereo partly drawn) | 1 | 0 | 5.5*! | -15 | 1 | -2
NS(=O)(=O)c1ccccc1NC(=O)c1c(O)c2cccc3c2n(c1=O)CC3 | -5 | 0 | 5.2* | -9 | -1 | -10
Cc1cccc(NC2SC(=O)N(c3ccc(F)cc3)C2=O)c1 (stereo not drawn) | 16 | 0 | 5.6* | -27 | 0 | -12
CC1(C)CC(=O)C2=C(C1)N(c1ccccc1)C(=O)C2(NC(=O)c1ccccc1)C(F)(F)F (stereo not drawn) | -4 | 0 | -1 | 1 | . | .
C=CCOc1ccc(CNCCO)cc1OCC | 6 | 0 | 7.6* | 4 | -1 | 0
Cc1ccc(C(=O)COC(=O)CN2C(=O)C3C4CCC(C4)C3C2=O)cc1[N+](=O)[O-] (stereo not drawn) | -14 | 0 | -1 | -7 | . | .
Cc1ccc(N=Cc2nc(-c3ccccc3Br)oc2O)cc1Cl | 5 | 0 | 0 | 4 | . | .
COc1ccc(C(=O)NCCc2c(C)[nH]c3c(C)ccc(F)c23)cc1OC | 8 | 0 | 1 | 4 | . | .
COc1ccc(/C=C/c2cccc[n+]2C)c(OC)c1 | 25 | 0 | 0 | 15 | . | .
CCN1CCN(c2ncc(C(=O)Nc3cc(C)on3)c3ccccc23)CC1 | -20 | 0 | 1 | -18 | . | .
COC(=O)C1=CN(CC2CCCO2)C=C(C(=O)OC)C1c1cccc(F)c1 (stereo not drawn) | 2 | 0 | 5.7* | -4 | 2 | 15
COc1ccc(Nc2nc(N)nc(CN3CCN(c4ccccn4)CC3)n2)cc1 | 9 | 0 | 0 | -7 | . | .
COc1ccc(NC(=O)CSc2nc3ccccc3c(=O)n2CCCC(=O)NCc2ccccc2)c(OC)c1 | 3 | 0 | 7.5* | 0 | -1 | -23
COc1cc([N+](=O)[O-])ccc1-c1ccc(C(=O)Nc2cc(Cl)cc(Cl)c2)o1 | -4 | 0 | -1 | 4 | . | .
Cc1cc2c(Nc3ccc(F)cc3)ncnc2s1 | 8 | 0 | 2 | 3 | . | .
CCOC(=O)c1sc(NC(=O)c2c(F)cccc2F)nc1C | -6 | 0 | 7.8* | -7 | 0 | 16
CCOc1ccc(C(=O)N2CCC(c3ncncc3-c3ccncc3)CC2)o1 | -3 | 0 | 18* | -9 | 1 | 11
CCCCNc1nc2ccccc2c2nc(-c3ccncc3)nn12 | -5 | 0 | 0 | -4 | . | .
FC(F)(F)c1ccc(Cn2cnc3c(NCc4cccc(C(F)(F)F)c4)nc(Nc4nccc5ccccc45)nc32)cc1 | 0 | 0 | 5.6* | 14 | 0 | 3
N#CCCN(C(=O)CN1C(=O)c2ccccc2S1(=O)=O)c1ccccc1 | 3 | 0 | -2 | -1 | . | .
COC(=O)c1ccc(/C=N/NC(=O)c2cc(-c3ccc(C)o3)[nH]n2)cc1 | 6 | 0 | 3 | 13 | . | .
CC(=O)c1cccc(NC(=O)/C(=C/c2cccc([N+](=O)[O-])c2)NC(=O)c2cccs2)c1 | 8 | 0 | 0 | 10 | . | .
CN(C)c1cccc(C(=O)OCC(=O)c2cc3ccccc3o2)c1 | 8 | 0 | 5.2* | 18 | -1 | -5
Cc1onc(-c2ccccc2Cl)c1C(=O)N1CCN(S(=O)(=O)C2CC2)CC1 | 0 | 0 | 0 | -8 | . | .
SMILES | MITF inh | FBW7 act | GPR151 activ | TEAD-YAP block | GPR151 conf act | GPR119 counter
NC(=O)/C(=C\c1ccco1)NC(=O)c1ccccc1Br | 11 | 0 | 6.6* | 0 | 2 | 3
O=C(Cn1cc2c(n1)CCCC2)NCCCN1CCN(C2CCCCC2)CC1 | 14 | 0 | 5.0* | 6 | 1 | 11
CC(C)(C)c1ccc(C(=O)Nc2ncc(S(=O)(=O)c3ccc([N+](=O)[O-])cc3)s2)cc1 | 8 | 0 | -2 | 1 | . | .
CCOC(=O)C1=C(C)OC(N)=C(C#N)C1c1ccc(OC)c(OC)c1 (stereo not drawn) | 0 | 0 | 0 | -1 | . | .
CC(=O)Nc1ccc(Nc2nc(NCCCN3CCCC3=O)nc3c2ncn3C2CCCCC2)cc1 | -3 | 0 | -3 | -11 | . | .
O=C(O)c1cccc(-n2nnnc2-c2ccccc2)c1 | -5 | 0 | 5.8* | -7 | -1 | -18
Nc1c(Cl)ncnc1N1CCN(c2ncnc(Cl)c2N)CC1 | -3 | 0 | 5.4* | -3 | 0 | 7
CC(C)Cc1nnc(-c2cc3ccccc3n2CC(=O)N2CCc3ccccc32)o1 | 6 | 0 | 5.0* | 2 | -1 | -12
COc1cc(CN2CCN(c3ccccc3Cl)CC2)cc2c1OCO2 | 34 | 0 | 5.5* | 8 | 1 | 11
NC(=O)c1cccc(Nc2nccc(-c3cccc(Nc4ccccc4)c3)n2)c1 | 12 | 1 | 0 | 11 | . | .
C/C(CC(=O)Nc1ccc2c(c1)OCCO2)=N\NC(=O)C(c1ccccc1)c1ccccc1 | 11 | 0 | 5.1* | 6 | 0 | -5
Nc1noc(N)c1N=Nc1ccccc1 | -1 | 0 | 0 | 2 | . | .
COc1ccc2c(=O)cc(C(Cl)(Cl)Cl)oc2c1 | 3 | 0 | -1 | 15 | . | .
OC1CCN(Cc2c(F)cccc2F)CC1 | -2 | 0 | 5.9* | 2 | 0 | 2
CCOC(=O)c1c(N/N=C(\C)c2ccccc2)n[nH]c1C | 2 | 0 | 0 | -59 | . | .
COc1ccc(C(=O)CC2(O)C(=O)Nc3ccc(C)cc32)cc1OC (stereo not drawn) | 9 | 0 | 0 | 9 | . | .
CCOc1ccc(NC(=O)C(Sc2ccccc2)c2ccccc2)c([N+](=O)[O-])c1 (stereo not drawn) | 7 | 0 | 6.1* | -14 | 1 | 18
CCN(CC)C(=O)C1CCCN(c2nc(C)cc(Nc3ccc(Oc4ccccc4)cc3)n2)C1 (stereo not drawn) | -2 | 0 | 12* | 14 | 1 | 4
CCN(CC)C(=O)C(=O)C(C#N)c1nc2ccccc2n1C (stereo not drawn) | 24 | 1 | -1 | 2 | . | .
CCN(CC)C(=O)c1cn(CCC#N)nc1-c1ccc(OC)c([N+](=O)[O-])c1 | 7 | 0 | 21* | -3 | 1 | 5
COc1ccc(/C(C)=N/NC(=O)CNC(=O)c2ccccc2O)cc1 | 4 | 0 | 5.3* | -6 | -1 | -8
